ELG1 repair inh – inhibitors of ELG1-dependent DNA repair in HEK293T cells; 2.3% of 330,000 active; HEK293T ELG1-luciferase reporter, luminescence, 16 h; DNA damage induced by 5-fluorouridine; AID 504467; Potency, µM (doses to about 46.1 µM), actives largely listed as inhibitors; also: nearly all actives have a fitted effect of over 55% in size
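Reporter activity after DNA damage by 5-fluorouridine is monitored. Compound-treated cells incubate 16 hr at 37 °C, then ONE-Glo is added for 30 min before luminescence reading.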
Nrf2 activator – activators of Nrf2 (ARE) signaling. AREc32 ARE-luciferase reporter (MCF7-derived line), luminescence, 24 h. Potency, µM (top dose mostly 46.1 µM), usual class: activators. 0.31% of 410,000 active; also: nearly all actives have a fitted effect of over 65% in size
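Cells of the AREc32 ARE-luciferase line are plated in OPTI-MEM containing 5% FBS and left overnight at 37 deg C. Compounds are pinned in, incubation continues 24 hr, and firefly luciferase signal is then measured.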
A549 viability – kills or reduces viability of A549 cells in Nrf2 counter-screen | 0.16% of 390,000 active | A549 ARE-Fluc cells, CellTiter-Fluor viability, 18-24 h | Potency, µM (series often up to 46 µM), usual class: inhibitors | AID 504648
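Cytotoxicity counterscreen: CellTiter-Fluor fluorescence was measured in A549 ARE_Fluc cells after 18-24 h of compound exposure in a concentration series. The subsequent BugLite luminescent read reports ARE-luciferase activity.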
Nrf2 block – blocks Nrf2 signaling; A549 ARE-Fluc reporter, luciferase luminescence, 18-24 h; Potency, µM (titrated, usually from 46 µM), hits mostly inhibitors; 2.1% of 360,000 active; also: nearly all actives have a fitted effect of over 60% in size
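A549 ARE_Fluc cells, 5000/well, 5% FBS OPTI-MEM; compounds in dose-response, 18-24 h at 37 °C/5% CO2; CellTiter-Fluor viability read (Ex 405/Em 525), then BugLite luciferase luminescence = Nrf2 activity.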
A number is an active result; i = inactive; ? = inconclusive; nt = no result given; [ ] = dose if it differs, or a comment. Hits are enriched below; roughly 3.7% of the tested compounds scored in any of these assays. Calls follow the shape of the dose curve; as a rule, active = well fitted curve in the direction sought with a large enough effect; inconclusive = small, poorly fitted or top-dose-only effect, or another doubt; inactive = no such curve, though single readings can be large; an effect the other way counts as inactive or inconclusive.

SMILES | ELG1 repair inh | Nrf2 activator | A549 viability | Nrf2 block
COc1ccc(Nc2cc(C)c3cc(NC(=O)c4ccccc4Cl)ccc3n2)cc1 | nt | i | i | 26µM
CCOC(=O)[C@]12Cc3ccc4ccccc4c3[C@H]1N(Cc1ccccc1)C(=O)c1ccccc12 | nt | i | nt | nt
CC(C)n1c(N2CCN(S(=O)(=O)c3cccc([N+](=O)[O-])c3)CC2)nc2ccccc21 | 23µM | i[9.22 µM] | i | i
Nc1c(C(=O)NCCN2CCOCC2)c2nc3ccccc3nc2n1Cc1ccccc1 | ? | i | i | i
C=C1C(O)[C@@H]2O[C@]3(CC[C@H](/C=C/C(C)[C@@H]4CC(C)=CC5(O[C@H](C[C@@](C)(O)C(=O)O)CCC5O)O4)O3)CC[C@H]2O[C@@H]1C(O)CC(C)[C@H]1OC2(CCCCO2)CCC1C (some centres not stated) | 0.052µM | i | ? | ?
CC(=O)c1cn(CCCOc2ccccc2)c2ccccc12 | i | i | i | 21µM
COc1ccc(Nc2nc(N)nc(CSc3nc4ccccc4s3)n2)cc1 | nt | i | i | 21µM
CNC(=O)c1cccn(Cc2cc(C(F)(F)F)cc(C(F)(F)F)c2)c1=O | 6.5µM | i | i | 5.2µM
Cn1ncnc2c(=O)n(C)c(=O)nc1-2 | 6.5µM | i | 0.46µM | 0.18µM
O=[N+]([O-])c1cccc(C2N3CCCN23)c1 (configuration not stated) | i | i | i | i
CC(=O)N1c2ccc(S(=O)(=O)NCC3CCC(C(=O)Nc4cc(C)cc(C)c4)CC3)cc2CC1C (configuration not stated) | nt | i | i | 21µM
O=C(NNc1c(F)c(F)cc(F)c1F)c1cc2ccccc2oc1=O | ? | i | i | i
O=C(Nc1ccc(C(F)(F)F)cc1)c1cccn(Cc2ccc3c(c2)OC(F)(F)O3)c1=O | i | i | i | ?
CCC(=O)c1ccc(OCC(=O)N2CCN(CC(=O)Nc3ccccc3C(F)(F)F)CC2)cc1 | 16µM | i | i | 16µM
CNC(=O)c1cccn(Cc2ccc(C(F)(F)F)cc2)c1=O | ? | ? | i | ?
CCCn1c(=O)n(C)c(=O)c2c(SCC(=O)NC34CC5CC(CC(C5)C3)C4)nc(CC(C)C)nc21 | 23µM | i | i | i
CC(C)(C)c1ccc(C(=O)NC(=S)Nn2cnnc2)cc1 | ? | i | i | ?
Nc1c(C(=O)NCCN2CCOCC2)c2nc3ccccc3nc2n1Cc1ccco1 | 21µM | i | i | i
O=C(Cc1ccc(S(=O)(=O)N2CCCC2)s1)N1CCN(c2ccc(F)cc2)CC1 | ? | i | i | 18µM
COc1ccc(-c2cc3nc(C)c(CCC(=O)N4CCN(c5cc(C)ccc5C)CC4)c(C)n3n2)c(OC)c1 | nt | i | i | ?
Cc1cc(C)cc(-n2c(/C=C/c3cccc(F)c3)nc3ccccc3c2=O)c1 | nt | i | i | nt
Cc1ccccc1N1C(=O)NC(=O)/C(=C\c2cc(Br)c(N3CCOCC3)o2)C1=O | i | i | 23µM | 16µM
Cc1ccc(-n2nc3c(N4CCC(C(=O)NCc5ccccc5Cl)CC4)nnc(C)c3c2C)cc1 | nt | i | i | ?
CCOC(=O)[C@]12Cc3cc(Cl)ccc3[C@H]1N(C(C)C)C(=O)c1ccccc12 | nt | i | nt | nt
COc1ccc(NC(=O)c2cn(CCC#N)nc2-c2ccccc2)cc1 | i | i | i | i
SMILES | ELG1 repair inh | Nrf2 activator | A549 viability | Nrf2 block
O=P(Oc1ccccc1)(Oc1ccccc1)C(Nc1ccccc1)c1ccccc1 (configuration not stated) | 21µM | i | i | 21µM
OCC(CBr)(CBr)CBr | ? | i | i | i
Cc1ccc(-c2nc3c(=O)n(C)c(=O)nc-3n(C)n2)cc1 | nt | nt | 2.9µM | 3.3µM
c1ccc(/N=C2\N=C(Nc3ccccn3)c3ccccc32)nc1 | nt | i | i | ?
O=C(C[N+]12CCC(CC1)C(CO)C2)c1ccc([N+](=O)[O-])cc1 (configuration not stated) | 9.2µM | i | i | i
CCCCn1c(N)c(C(=O)NCCN2CCOCC2)c2nc3ccccc3nc21 | 5.8µM | i | i | nt
NC(=O)c1cccn(Cc2ccc(C(F)(F)F)cc2)c1=O | i | i | i | 16µM
CCOP(=S)(OCC)N1CCOCCOCCN(P(=S)(OCC)OCC)CCOCCOCC1 | i | i | i | i
COCCNC(=O)c1c(N)n(Cc2ccco2)c2nc3ccccc3nc12 | 13µM | i | i | i
CCN(CC(=O)Nc1ccccc1C(F)(F)F)C(=O)CCSc1ccc(F)cc1 | i | i | i | ?
O=C(COc1ccccc1Cl)N1CCN(CCc2ccncc2)CC1 | nt | i | i | i
Nc1c(C(=O)OCc2ccccc2)c2nc3ccccc3nc2n1Cc1cccs1 | 21µM | i | ? | 23µM
C=CCNC(=O)c1c(N)n(Cc2ccco2)c2nc3ccccc3nc12 | ? | i | ? | ?
COc1ccc(Cn2c(=O)oc3ccc(C)cc32)cc1OC | i | i | i | ?
Cc1cc2c(cc1C)-n1c(-c3ccccc3)c3c(=O)n(C)c(=O)n(C)c3c1C(c1ccco1)N2 (configuration not stated) | nt | i | i | ?
CCOc1cccc(CC(=O)NCc2ccc3c(c2)CCN3C(=O)c2cccc(C)c2)c1OCC | nt | i | i | 21µM
CCCn1cc(S(=O)(=O)c2ccc(OC)cc2)c(=O)c2cc(F)c(N3CCCCCC3)cc21 | nt | i | i | ?
CCCCCCn1c(=O)c(C(=O)Nc2nc(CC(=O)OCC)cs2)c(O)c2ccccc21 | 1.6µM | i | i | i
Fc1ccc([C@@H]2CCNC[C@H]2COc2ccc3c(c2)OCO3)cc1 | ? | i | ? | i
COc1ccc(CCn2c(O)c(/C=N/N3CCOCC3)c(=O)[nH]c2=O)cc1OC | 18µM | i | i | i
N#Cc1ccccc1NC(=O)c1cccn(Cc2ccccc2)c1=O | nt | i | i | nt
Cc1ccccc1N1C(=O)NC(=O)/C(=C/c2ccc(N3CCOCC3)o2)C1=O | i | i | i | i
O=[N+]([O-])c1ccc(C(c2ccc([N+](=O)[O-])cc2)c2ccc([N+](=O)[O-])cc2)cc1 | nt | i | i | 23µM
C[C@H]1CCC/C=C/[C@@H]2C[C@H](O)C[C@H]2[C@@H](O)/C=C/C(=O)O1 | nt | i | ? | 0.26µM
CCN(CC)S(=O)(=O)c1ccc(C(=O)O)cc1 | ? | i | i | i
SMILES | ELG1 repair inh | Nrf2 activator | A549 viability | Nrf2 block
CCOC(=O)c1c(C)c(P(=S)(N2CCOCC2)N2CCOCC2)n(C)c1C | 16µM | i | i | i
CCOc1ccccc1NC(=O)c1sc2nc3c(cc2c1N)CN(Cc1ccccc1)CC3 | nt | i | i | ?
CC(=O)OC1C(O)C2=C3C4(C)C1C(C)(C)C(=O)CC4C3(O)C(OC(C)=O)C1(CC1C)C2=O (configuration not stated) | nt | i | nt | nt
CCOC(=O)CN1C(=O)N[C@@H](c2cccc(C(F)(F)F)c2)C(C(C)=O)=C1C | nt | i | i | ?
CCCC1=Nc2cc(C(=O)NCCc3ccc(OC)cc3OC)ccc2Sc2ccccc21 | nt | i | i | 18µM
Cn1cnc([N+](=O)[O-])c1Sc1ccc([N+](=O)[O-])cc1 | ? | i | ? | 9.2µM

Screening data (PubChem)
